Test [1] has as its target Retinoic acid receptor RXR-alpha (Homo sapiens) (UniProt P19793). As to the kind of experiment: qHTS assay to identify small molecule agonists of the RXR signaling pathway (AID 1159527; calls by dose curve; also: nearly all actives have a fitted effect of over 35% in size). The method, boiled down:
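Agonist-mode beta-lactamase reporter assay: HEK 293T RXR-alpha-UAS-bla cells treated 16 hr at 37 C with compounds, 9-cis retinoic acid as positive control. LiveBLAzer FRET substrate, 405 nm excitation, 460/530 nm emission.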

Test [2] can be described thus: qHTS assay to identify small molecule agonists of the RXR signaling pathway - cell viability counter screen (AID 1159529). Also: nearly all actives have a fitted effect of over 50% in size. The method, boiled down: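 CellTiter-Glo luminescence gave viability in the wells also read for beta-lactamase. Cells (RXR-alpha-UAS-bla HEK 293T, 2% charcoal-stripped FBS medium) had 5 hr plating, then 16 hr compound exposure at 37 C; tetraoctyl ammonium bromide served as positive control.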
In general terms: Quantitative high-throughput screening tests each substance at several concentrations.

Test [3] in a line: qHTS assay to identify small molecule antagonists of the retinoid acid receptor (RAR) signaling pathway - cell viability counter screen (AID 1159551). Also: nearly all actives have a fitted effect of over 35% in size. In outline: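 Measured by luminescent ATP detection, viability reflects C3RL4 cells treated 6 h at 37 C with test chemicals in the presence of 1 uM (final) retinol.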
Test [4] in a line: qHTS assay to identify small molecule antagonists of the estrogen related receptor (ERR) signaling pathway from Tox21 library - cell viability counter screen (AID 1224834). Also: nearly all actives have a fitted effect of over 30% in size. Also: potency is read from the fitted curve at half-maximal effect. The method, boiled down: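 Seeded ERR cells were rested 6 h at 37 C/5% CO2 before compounds, positive and negative controls or DMSO were added. Incubation continued for 17.5 h, and viability was then quantified by CellTiter-Fluor fluorescence.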

Test [5] deals with Luciferin 4-monooxygenase (Photinus pyralis) (UniProt P08659). The test can be described thus: qHTS assay to identify small molecule inhibitors of firefly luciferase (AID 1224835). Also: nearly all actives have a fitted effect of over 25% in size. Also: potency is read from the fitted curve at half-maximal effect. In outline: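 Quantitative HTS format; KM concentrations of both substrates. Purified P. pyralis FLuc activity quantified from luminescence images.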
A short description of test [6]: qHTS assay to identify small molecule antagonists of the retinoic acid receptor (RAR) signaling pathway (AID 1159552; also: nearly all actives have a fitted effect of over 50% in size). In outline:
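Luminescent RARE reporter read-out in C3RL4 cells: 6 hr co-treatment at 37 C of test compounds with retinol at 1 uM final. Cells plated overnight beforehand; luciferase reagent incubated 30 min at room temperature before reading.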

Test [7] in a line: qHTS assay to identify small molecule agonists of the retinoic acid receptor (RAR) signaling pathway (AID 1159553). To be noted: C3RL4 RARE luciferase reporter, agonist, 6 h; activation: at 73.3 µM (top of the series) unless noted. The method, boiled down: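 6 hr compound exposure (DMSO vehicle) of overnight-plated C3RL4 RARE-luc cells at 37 C; luminescence quantified after 30 min RT with luciferase reagent.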

Test [8] in a line: qHTS assay to identify small molecule agonists of the constitutive androstane receptor (CAR) signaling pathway - cell viability counter screen (AID 1224836). Also: nearly all actives have a fitted effect of over 45% in size. The method, boiled down: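 Cell viability multiplexed with the CAR agonist screen: CellTiter-Fluor fluorescence after 23 hr at 37 C. HepG2-CYP2B6-hCAR cells got compounds at 15 concentrations with PK11195 at 0.75 uM final.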

Several values for one entry are separate records, joined by “and”; a condition that tells them apart may be missing. Equal entries are not always repeated. Results filed as inconclusive are left out. The source holds several records for some structures; these can differ, active in one and inactive in another. Activity calls are given as the source filed them. Unless noted, calls follow the shape of the dose curve; as a rule, active = well fitted curve in the direction sought with a large enough effect in the repeat runs; inconclusive = weak or mixed curves; inactive = no such curve, though single readings can be large; an effect the other way counts as inactive or inconclusive.

Sequence of Luciferin 4-monooxygenase (Photinus pyralis) (P08659 whole entry, looked up): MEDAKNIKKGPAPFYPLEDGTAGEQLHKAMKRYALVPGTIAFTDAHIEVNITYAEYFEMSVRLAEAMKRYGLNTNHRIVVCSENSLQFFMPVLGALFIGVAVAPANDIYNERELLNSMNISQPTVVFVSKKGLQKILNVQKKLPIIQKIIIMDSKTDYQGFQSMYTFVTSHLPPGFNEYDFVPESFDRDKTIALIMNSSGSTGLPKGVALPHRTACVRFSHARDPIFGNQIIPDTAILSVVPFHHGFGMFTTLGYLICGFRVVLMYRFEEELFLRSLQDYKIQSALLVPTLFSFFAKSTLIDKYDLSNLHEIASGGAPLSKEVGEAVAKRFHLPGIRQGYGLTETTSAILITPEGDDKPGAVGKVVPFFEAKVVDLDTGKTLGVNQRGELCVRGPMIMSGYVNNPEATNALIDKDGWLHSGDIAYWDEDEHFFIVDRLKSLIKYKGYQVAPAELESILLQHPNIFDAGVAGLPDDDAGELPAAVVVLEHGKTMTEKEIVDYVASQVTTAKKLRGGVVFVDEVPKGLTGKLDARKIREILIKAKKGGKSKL
Sequence of Retinoic acid receptor RXR-alpha (Homo sapiens) (P19793 whole entry, looked up): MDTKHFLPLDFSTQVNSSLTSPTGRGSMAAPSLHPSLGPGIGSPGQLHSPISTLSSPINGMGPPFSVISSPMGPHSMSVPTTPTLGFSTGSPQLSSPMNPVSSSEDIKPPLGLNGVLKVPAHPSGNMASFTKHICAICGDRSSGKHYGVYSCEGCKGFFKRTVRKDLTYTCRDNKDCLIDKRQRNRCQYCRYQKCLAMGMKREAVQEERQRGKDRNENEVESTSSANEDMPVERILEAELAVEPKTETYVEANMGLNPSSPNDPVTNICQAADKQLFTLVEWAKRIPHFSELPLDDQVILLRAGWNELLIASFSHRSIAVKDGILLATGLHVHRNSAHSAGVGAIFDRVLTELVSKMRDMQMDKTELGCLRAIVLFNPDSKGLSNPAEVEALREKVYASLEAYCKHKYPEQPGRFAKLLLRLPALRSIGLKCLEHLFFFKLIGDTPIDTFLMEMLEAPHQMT

For `Oc1ccccc1Cl`, the Potency result in test [1], in test [2], in test [4] and in test [5] was “inactive” in each case. For the same compound, the call in test [3] was inactive.

`CCNc1nc(NC(C)C)nc(SC)n1`: the Potency result in test [1], in test [2], in test [4] and in test [5] was “inactive” in each case. For the same compound, the result in test [3] was inactive.

As for `Cc1cc(-c2cc(C)c(N)c(C)c2)cc(C)c1N`, the Potency result in test [1], in test [2], in test [6], in test [7], in test [4] and in test [5] was “inactive” in each case. Moreover, the Potency result in test [8] was “inactive”. Also, the call in test [3] was inactive.

Regarding `O=C(O)c1ccccn1`, the Potency result in test [1], in test [2], in test [4] and in test [5] was “inactive” each time. Besides, the compound was classed as inactive in test [3].

With `O=S(=O)(c1ccc(O)cc1)c1ccc(O)cc1`, the Potency result in test [1], in test [2], in test [6], in test [7], in test [4] and in test [5] was “inactive” each time. In test [8], the Potency result is “inactive”. Further, the compound was called inactive in test [3].

With `O=c1ccc(=O)[nH][nH]1`, the Potency entry in test [1], in test [2], in test [4] and in test [5] was “inactive” each time. In addition, the outcome in test [3] was inactive.

On to `CC(Br)C(=O)O` (centres undefined), for which the Potency entry in test [1], in test [2], in test [6], in test [7], in test [4] and in test [5] was “inactive” each time. Moreover, the Potency entry in test [8] is “inactive”. The outcome in test [3] was inactive.

Regarding `CCCN(CCC)N=O`, the Potency entry in test [1], in test [2], in test [6], in test [7], in test [4] and in test [5] was “inactive” in each case. Further, in test [8], the Potency entry is “inactive”. Further, in test [3], the compound was called inactive.

In the case of `O=[N+]([O-])c1ccccc1`, the Potency entry in test [1], in test [2], in test [6], in test [7], in test [4] and in test [5] was “inactive” each time. Also, the Potency result in test [8] was “inactive”. Besides, in test [3], the compound was classed as inactive.

For the compound `Clc1cccc(Cl)c1Cl`, the Potency entry in test [1], in test [2], in test [6], in test [7], in test [4] and in test [5] was “inactive” each time. For the same compound, in test [8], the Potency entry is “inactive”. The call in test [3] was inactive.

For the compound `[N-]=[N+]=[N-]`, the Potency result in test [1], in test [2], in test [4] and in test [5] was “inactive” each time. Besides, in test [3], the compound was classed as inactive.

Turning to `CC(C)C1(C)N=C(c2nc3ccccc3cc2C(=O)O)NC1=O` (centres undefined), the Potency result in test [1], in test [2], in test [6], in test [7], in test [4] and in test [5] was “inactive” throughout. Also, the Potency result in test [8] is “inactive”. Also, in test [3], the result was inactive.

Regarding `Nc1ccc(Oc2ccc(N)cc2)cc1`, the Potency result in test [1], in test [2], in test [6], in test [4] and in test [8] was “inactive” each time. Besides, in test [3], the compound was classed as inactive. In test [5], the Potency entry was “inactive and 63.3 µM (active)”.

For `[O-][Cl+2]([O-])O`, the Potency entry in test [1], in test [2], in test [6], in test [7], in test [4] and in test [5] was “inactive” in each case. Besides, in test [8], the Potency entry was “inactive”. Besides, the compound was called inactive in test [3].

Take `Cc1ccc(N)cc1Cl`: the Potency entry in test [1], in test [2], in test [6], in test [7], in test [4] and in test [8] was “inactive” each time. Besides, the compound was classed as inactive in test [3]. Also, the Potency entry in test [5] is “inactive and 56.4 µM (active)”.

For `O=[N+]([O-])c1ccc([As](=O)(O)O)cc1`, the Potency result in test [1], in test [2], in test [6], in test [7], in test [4] and in test [5] was “inactive” each time. Moreover, the Potency result in test [8] is “inactive”. Further, the call in test [3] was inactive.

As to `C=CCO`, the Potency entry in test [1], in test [2], in test [4] and in test [5] was “inactive” throughout. In addition, the compound was called inactive in test [3].

Regarding `c1cc2c3c(cccc3c1)CC2`, the Potency entry in test [1], in test [2], in test [6], in test [7], in test [4] and in test [5] was “inactive” throughout. Moreover, the Potency entry in test [8] is “inactive”. In addition, the call in test [3] was inactive.

As to `CC(=O)C=C(C)C`, the Potency result in test [1], in test [2], in test [7], in test [4], in test [5] and in test [8] was “inactive” in each case. For the same compound, the result in test [3] was inactive.

`CN1C(=O)CN=C(c2ccccc2)c2cc(Cl)ccc21`: the Potency result in test [1], in test [2], in test [7] and in test [4] was “inactive” each time. The compound was classed as inactive in test [3].

In the case of `Cc1[nH]c(=O)n(C(C)(C)C)c(=O)c1Cl`, the Potency entry in test [1], in test [2], in test [6], in test [7], in test [4] and in test [5] was “inactive” throughout. For the same compound, in test [8], the Potency entry is “inactive”. For the same compound, the compound was classed as inactive in test [3].

Turning to `c1ccc(OP(Oc2ccccc2)Oc2ccccc2)cc1`, the Potency result in test [1], in test [2], in test [4] and in test [5] was “inactive” in each case. Besides, the outcome in test [3] was inactive.

On to `CCC12COCN1COC2`, for which the Potency result in test [1], in test [2], in test [4], in test [5] and in test [8] was “inactive” each time. The compound was called inactive in test [3].

Turning to `COC(=O)NS(=O)(=O)c1ccc(N)cc1`, the Potency result in test [1], in test [2], in test [4], in test [5] and in test [8] was “inactive” each time. The compound was classed as inactive in test [3].

For `CCCCN(CCCC)SN(C)C(=O)Oc1cccc2c1OC(C)(C)C2`, the call in test [3] was inactive. The Potency entry in test [4] and in test [5] was “inactive” throughout.

Turning to `COc1ccc2c3c1O[C@H]1[C@@H](O)C=C[C@H]4[C@@H](C2)N(C)CC[C@@]341`, the Potency result in test [1], in test [2], in test [5] and in test [8] was “inactive” each time. In addition, the compound was classed as inactive in test [3]. In addition, the Potency in test [4] is 42.6 µM (active) and inactive.

As to `CCN(CC)c1ccccc1`, the Potency entry in test [1], in test [2], in test [4], in test [5] and in test [8] was “inactive” each time. Also, the outcome in test [3] was inactive.

On to `COC(=O)c1ccccc1C(=O)OC`, for which the Potency result in test [2], in test [6], in test [7], in test [4], in test [5] and in test [8] was “inactive” throughout. Besides, the compound was called inactive in test [3].
